“And” between values parts separate entries of the source, which are not always exact repeats. Equal values may be shown once.
Tested on: H9c2
Assay: cardiomyocyte survival under oxidative or metabolic stress – cell-based, panel, H9c2 and HL-1, ATP luminescence, set 2, SAR follow-up (AID 651871);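 note: cells exposed to stressor for 2 h before ATP readout; reference of the scale not given here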
Conditions: H9c2/HL-1 cardiomyocytes, 2-deoxyglucose stress, with 2-deoxyglucose; run 12, at 79 µM (top of the series)

Compound	activity (protection/inhibition)
CCOC(=O)c1cccc(NC(=O)CNC(=O)c2cc(-c3cc(OC)c(OC)c(OC)c3)nc3ccccc23)c1	86.3%
COc1ccc2nc(-c3cc(OC)c(OC)c(OC)c3)cc(C(=O)NCC(=O)Nc3ccc(C(C)=O)cc3)c2c1	79.9%
COc1ccc2c(c1OC)C(=O)N1c3ccccc3C(=O)N(Cc3cccc(Cl)c3Cl)C21 (stereo not drawn)	79.7% and 81.4% and -3.37%
